Screening results deposited in PubChem BioAssay by Sanford-Burnham Center for Chemical Genomics.
Shown is part of a subset that was picked to be rich in hits.
ER stress death: ER stress cell death inhibition; relative survival (cellular ATP), % at 15 µg/mL (by protocol); 48,000 compounds, 0.33% hits; CSM14.1 thapsigargin ER stress survival, ATP luminescence;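 active = survival measured by cellular ATP above 50% at 15 µg/ml in the first screen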;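 also: cell death triggered by about 15 µM thapsigargin; ATP read 24 h after thapsigargin was added; plate controls were thapsigargin with DMSO for no effect and DMSO without thapsigargin for full effect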
An asterisk follows results filed as active.

SMILES	ER stress death
COc1ccc(CN2CCN(C(=O)COc3ccc(Cl)cc3)CC2)cc1OCc1ccccc1	69*
COc1ccc(Br)cc1CN1CCN(C(=O)COc2ccc(Cl)cc2)CC1	24
CN(CN1C(=O)C(=O)c2cc([N+](=O)[O-])ccc21)[N+](=O)[O-]	-4
O=C(COc1ccc(Cl)cc1)N1CCN(Cc2cccc(F)c2)CC1	-2
COC(=O)c1[nH]cnc1C(=O)Nc1ccc(Br)cc1C(=O)c1ccccc1	1
